Source: PubChem BioAssay AID1578 (Sanford-Burnham Center for Chemical Genomics, 2009)
Screen size: about 290,000 compounds; about 3,000 (1%) were called active. No stated cut-off is given here; in the data, active means inhibition mostly above about 36% (no sharp cut-off); inactive means mostly below about 34%. Many of the other results were omitted from the sample, so actives are more common in it than they were.

assay: inhibition of NOD1-driven NF-kB reporter – cell-based, luminescence, uHTS, primary screen (AID 1578); details: NOD1-driven NF-kB luciferase reporter cells, at 4 µM, active compounds read high;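 further: HEK-293T reporter cells stimulated with the NOD1 agonist gamma-tri-DAP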

| SMILES | inhibition |
| --- | --- |
| CCOC(=O)c1nnn(CC(=O)NC(=O)Nc2ccccc2)c1C(=O)OCC | -7.4% (inactive) |
| Clc1ccc(CN2CCC(Cc3ccccc3)CC2)cc1 | -18.7% (inactive) |
| COc1ccc(-c2noc(N3CCC(C(=O)NCCCN4CC(C)CC(C)C4)CC3)n2)cc1 (stereo unspecified) | -3.9% (inactive) |
| CCOC(=O)c1c(CSc2ccc(C)cc2)oc2ccc(O)cc12 | 30% (inactive) |
| Cc1cccc(C(P(=O)(c2ccccc2)c2ccccc2)P(=O)(c2ccccc2)c2ccccc2)n1 | -2.9% (inactive) |
| CN(C)CCN(C(=O)c1cccc2ccccc12)c1nc2cc3c(cc2s1)OCO3 | 17.7% (inactive) |
| CN1CCN(C(=O)C2CCCN(S(=O)(=O)c3ccc(F)cc3)C2)CC1 (stereo unspecified) | -7.3% (inactive) |
| CCOC(=O)/C(C#N)=N/Nc1c(S(=O)(=O)Cc2ccco2)csc1C(=O)OC | -12.9% (inactive) |
| Clc1ccc2c(NCc3ccco3)ncnc2c1 | 16.7% (inactive) |
| CCOC(=O)c1ccc(NC(=S)NCCc2ccc(F)cc2)cc1 | 72.6% (active) |
| CCN(CCO)Cc1cc(=O)oc2c(C)c(C)ccc12 | 8.5% (inactive) |
| CCS(=O)(=O)c1ccc2c(c1)N(S(C)(=O)=O)CC(C(=O)NCc1ccccc1OC)O2 (stereo unspecified) | 10.4% (inactive) |
| CCOC(=O)C1=C(C)NC(=O)NC1c1c(OC)ccc2ccccc12 (stereo unspecified) | -31.2% (inactive) |
| COc1ccc(C)cc1NC(=O)NNC(=O)C(C)Oc1ccc(F)cc1Cl (stereo unspecified) | -17.8% (inactive) |
| COc1ccc(C(=O)C2CCN(CC(=O)Nc3ccc(OC)cc3OC)CC2)cc1 | -10.7% (inactive) |
| O=C(N/N=C/c1ccc([N+](=O)[O-])o1)c1ccc(O)cc1 | 6.8% (inactive) |
| Cc1ccc(-c2csc(N3CCN(CCCn4c(C(F)(F)F)nc5ccccc54)CC3)n2)cc1 | -23% (inactive) |
| Oc1[nH]c2ccccc2c1N=Nc1cccc(Cl)c1 | -10.3% (inactive) |
| COCCCN=C1NN=C(c2cc(C)n(-c3ccccc3F)c2C)CS1 | 10.1% (inactive) |
| O=C(COC(=O)Cc1cccs1)Nc1ccc(F)c(F)c1F | -10.6% (inactive) |
| C(=N\Nc1nc2ccccc2[nH]1)/c1ccncc1 | -22% (inactive) |
| Cc1nn(Cc2c(Cl)cccc2Cl)c(C)c1NC(=O)/C=C/c1cnn(C)c1C | 99% (active) |
| O=[N+]([O-])c1ccc(Nc2ccc(F)cc2)cc1 | -11.9% (inactive) |
| BrC(=C\c1ccccc1)/C=N/n1cnnc1 | 66.7% (active) |
| Cc1cc(C)c2cc(CN(CCO)Cc3nnnn3Cc3ccccc3)c(=O)[nH]c2c1 | -12.5% (inactive) |
| O=c1[nH]c([N+](=O)[O-])nn1C(c1ccccc1)c1ccccc1 | 6.5% (inactive) |

| SMILES | inhibition |
| --- | --- |
| COc1cccc(-c2ccc(NC(=O)C3CCCN(CCCn4cccn4)C3)cc2)c1 (stereo unspecified) | -32.8% (inactive) |
| NS(=O)(=O)c1ccc(N=Nc2ccc(O)c3ncccc23)cc1 | -6.1% (inactive) |
| Cc1ccc(C(=O)N2CCCC(C(=O)c3ccc(Oc4ccccc4)cc3)C2)cn1 (stereo unspecified) | 61% (active) |
| CSCc1cc(N2CCOCC2)nc(SCc2ccc(Cl)c(Cl)c2)n1 | -11.4% (inactive) |
| O=C(NCc1cccnc1)c1ccc(-c2ccccc2[N+](=O)[O-])o1 | -24.4% (inactive) |
| Cc1c(Cl)cccc1NC(=O)Nc1ccccc1C(N)=O | -30% (inactive) |
| CCOC(=O)C1CCN(S(=O)(=O)c2ccc3c(c2)CCN3C(C)=O)CC1 | 6.1% (inactive) |
| COc1ccc(NC(=S)NC(NC(C)=O)C(Cl)(Cl)Cl)c([N+](=O)[O-])c1 (stereo unspecified) | -5.3% (inactive) |
| CCCCCCC(=O)Nc1ccc(Cl)cn1 | -24.4% (inactive) |
| CCOC(=O)CC(=O)CSc1nc2ccccc2c(=O)n1-c1ccc(C(=O)N2CCOCC2)cc1 | 6.8% (inactive) |
| Cc1c(C#N)c(NC(=O)C(C)C)n(Cc2ccccc2)c1C | -2.8% (inactive) |
| CCC(=O)N1CCc2cc(S(=O)(=O)NCCC(=O)N3CCN(c4ccccc4)CC3)ccc21 | -26.5% (inactive) |
| Cc1ccc2c(Cl)c(C(=O)NCc3cccnc3)sc2c1 | 12.2% (inactive) |
| Cc1cc(Oc2ccccc2)nc(-c2ccccc2O)n1 | -12.6% (inactive) |
| CCC(C(=O)NC(C)c1ccccc1)C(=O)NC(C)c1ccccc1 (stereo unspecified) | -9.8% (inactive) |
| Cc1cc(/C=C2\SC(=O)N(C)C2=O)c(C)n1-c1ccc(O)cc1 | 0.7% (inactive) |
| CC(=O)c1ccc(NC(=O)Nc2ccc3c(c2)nc(C)n3C)cc1 | -18.8% (inactive) |
| COCCN1CCN(C(=O)C2CCC(=O)N(Cc3ccccc3OC)C2)CC1 (stereo unspecified) | -18.1% (inactive) |
| O=C(NNc1ccnc2cc(Cl)ccc12)C1CCCCC1 | 47.5% (active) |
| COC(=O)C(C)(C)ONC(=O)Nc1ccc([N+](=O)[O-])cc1 | -7% (inactive) |
| O=c1cc(NS(=O)(=O)c2ccccc2)nc(SCc2ccc(Cl)cc2)[nH]1 | -1.1% (inactive) |
| CC1=NN(C(=O)c2ccc(Cn3nc(C)c([N+](=O)[O-])c3C)o2)C(O)(C(F)(F)F)C1 (stereo unspecified) | -21.3% (inactive) |
| COc1ccc(/C=N/Nc2nc(-c3cccc(S(=O)(=O)N4CCCC4)c3)cs2)cc1OC | 52.7% (inactive) |
| Cc1cc(C)cc(C(=O)NCc2ccc3c(c2)OCO3)c1 | -31% (inactive) |
| COc1ccc(C(=O)/C=C/C(=O)N(CC(=O)NC2CCCCC2)Cc2ccccc2)c(O)c1 | 26% (inactive) |
| COc1ccc(/C=C2\Sc3ccc(C(=O)NCc4cccnc4)cc3N(C)C2=O)cc1OC | 42.3% (active) |

| SMILES | inhibition |
| --- | --- |
| Oc1c(Br)cc(Br)c(/C=N/n2c(-c3ccccc3)n[nH]c2=S)c1Br | 63.3% (active) |
| C=CCN(c1ccccc1C(=O)O)S(=O)(=O)c1ccc(C)cc1 | -26.8% (inactive) |
| CC(C)(C)n1ncc(Oc2ccccc2[N+](=O)[O-])c(Cl)c1=O | 12.6% (inactive) |
| N#CCC(=O)Nc1ccc(C(=O)OCC(=O)NCCCc2ccccc2)cc1 | 5.1% (inactive) |
| O=C(N/N=C/c1ccc(Cl)cc1Cl)C(=O)NC1CC1 | -3.9% (inactive) |
| O=C(Nc1ccc(OCC(F)(F)C(F)F)c(C(F)(F)F)c1)c1ccccc1O | 77.1% (active) |
| c1ccc(-c2nn3c(-c4ccccc4)nnc3s2)cc1 | -69.4% (inactive) |
| CN(C)C(=O)CN1CCN(c2nc3nonc3nc2N2CCCCC2)CC1 | -28.9% (inactive) |
| COc1ccc(C(=O)Nc2c(N)nc(SCC(=O)N3CCCCCC3)[nH]c2=O)cc1OC | -4.3% (inactive) |
| CC1(C)CC(N2CCCC2)=CC(=[N+]2CCCCC2)C1 | -30.9% (inactive) |
| CN(C)S(=O)(=O)c1cccc(NC(=O)c2ccncc2)c1 | -4.4% (inactive) |
| Cc1cc(C(=O)N2CCCC(CCC(=O)N3CCN(c4ccccn4)CC3)C2)c(C)o1 (stereo unspecified) | -25.2% (inactive) |
| c1ccc(CCSc2ncnc3nc[nH]c23)cc1 | -1.6% (inactive) |
| NC(=O)C1CCN(c2ccc(S(=O)(=O)N3CCCCC3)cn2)CC1 | -25.2% (inactive) |
| COc1ccc(CCn2ccc(O)c(Cc3ccc(Cl)cc3Cl)c2=O)cc1OC | -2.8% (inactive) |
| O=C(COc1ccccc1)Nc1ccc2[nH]ncc2c1 | -11.3% (inactive) |
| O=C(c1ccc2ccccc2c1)N1CCCCC1 | 14.9% (inactive) |
| O=C(Nc1ccc(Cl)cc1)Nc1cccnc1 | -14.9% (inactive) |
| Cn1nnnc1SCCNCc1ccccc1OCc1ccccc1Cl | -12.2% (inactive) |
| COc1cccc2cc(-c3cc(=O)oc4cc(C)c(OCC(C)=O)cc34)oc12 | 71.3% (active) |
| O=C(O)c1ccc(N/N=C/c2cccc(F)c2)cc1 | -22.9% (inactive) |
| COc1ccc(C(=O)NNC(=O)Nc2ccc(C)cc2)cc1 | -1.6% (inactive) |
| CCOC(=O)N1CCN(C(=O)CSCC(=O)Nc2nc(-c3ccc(C)cc3)cs2)CC1 | 13.3% (inactive) |
| Cn1c(N)c(C(=O)Nc2c(Cl)cccc2Cl)sc1=S | -11.3% (inactive) |
| CCOc1ccc(S(=O)(=O)N(CC)CC(=O)N2CCOCC2)cc1C | -22.7% (inactive) |
| COc1cccc2sc(Nc3nnc(-c4ccc(F)cc4)o3)nc12 | -29.8% (inactive) |

| SMILES | inhibition |
| --- | --- |
| Cc1ccc(C)c(S(=O)(=O)NCc2ccncc2)c1 | 34.2% (inactive) |
| Cc1ccnc(SCC(=O)n2c3c(c4ccccc42)CC(C)CC3)n1 (stereo unspecified) | 8.4% (inactive) |
| CCc1ccc(N2CC(C(=O)Nc3nc4ccc(S(C)(=O)=O)cc4s3)CC2=O)cc1 (stereo unspecified) | 0.5% (inactive) |
| COc1ccccc1N1Cc2ccc(OC)c(OC)c2C1=O | -5.2% (inactive) |
| O=C(CN1CC[C@@]2(O)CCCC[C@H]2[C@@H]1c1ccc(F)cc1)NCc1ccco1 | -15% (inactive) |
| O=[N+]([O-])c1cc(/C=N\Nc2ccccn2)ccc1Cl | -18.5% (inactive) |
| Fc1ccc(NC(=S)Nc2cccnc2)c(F)c1F | -19.1% (inactive) |
| Cc1ccc(C(C)C)c(OCC(=O)Nc2cccc(S(=O)(=O)NC3=NCCCCC3)c2)c1 | 53.3% (active) |
| S=c1nc(-c2ccccc2)[nH]c2ccccc12 | -26.9% (inactive) |
| O=C(Nc1ccc(Oc2cccc(C(F)(F)F)c2)nc1)c1ccccc1 | 10.3% (inactive) |
| O=C(NCCCCc1ccccc1)Nc1cccc(F)c1 | -18.4% (inactive) |
| O=[N+]([O-])c1ccc(/C=[N+](\[O-])[C@@H]2CCCC[C@@H]2/[N+]([O-])=C/c2ccc([N+](=O)[O-])o2)o1 | -2% (inactive) |
| COc1ccc(-c2nc3c4ccccc4ccn3c2CN2CCCCC2)cc1OC | -8.1% (inactive) |
| CCc1ccc(/C=C(\Cl)c2nc3cc(Cl)ccc3c(=O)[nH]2)cc1 | -10.4% (inactive) |
| N=c1c2c(n(Cc3ccc(Br)cc3)c3c1CCC3)CCCC2 | 39% (inactive) |
| Cc1ccc(S(=O)(=O)/N=C(/Nc2ccc3[nH]c(=O)[nH]c3c2)c2ccc(F)cc2)cc1 | 3.8% (inactive) |
| COc1ccc(-c2cc(C(=O)NCC3CCCO3)c3cc(C(C)C)ccc3n2)cc1 (stereo unspecified) | -1.8% (inactive) |
| C#CCN1C(=O)C(O)(CC(=O)/C=C/C=C/c2ccccc2)c2ccccc21 (stereo unspecified) | 57% (active) |
| CCCCCCCN1C=CC(=O)CC1 | 2% (inactive) |
| Cc1nc(-c2ccc(C(=O)Nc3cccc(F)c3)cc2)cs1 | 26.3% (inactive) |
| CCOc1ccc2nc(SCC(=O)N3CCCCCC3)c(C#N)cc2c1 | -18.2% (inactive) |
| O=C(CCl)N1CCN2C(=O)c3ccccc3C12c1ccc(Cl)cc1 (stereo unspecified) | 87.1% (active) |
| COc1ccc(NC(=O)c2ccc(S(=O)(=O)N(C)C)cc2)cc1 | -41.1% (inactive) |
